The whole screen tested about 5,500 compounds, of which about 2,000 (36%) were called active. Inconclusive results (about 18%) are left out. Cut-off read from the data, not from the text of the source: active = normalized growth mostly below about 0.91 (no sharp cut-off); inconclusive = no clear call, values can overlap the other calls; inactive = mostly above about 0.92. This is one part of the list.
Assay: chemical genetic growth profiling, strain panel (AID 1159580);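 note: tested at 20 µM; growth read once vehicle control cultures reached saturation at 30 °C; 1 = growth at the plate median or of vehicle wells; lower values mean less growth of the strain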
Conditions: growth OD

Measured: normalized growth

OCCN1C[C@@H](O)[C@@H](O)C(O)C1CO (stereo partly specified)
inactive: S. cerevisiae deletion strains, locus YKL009W, strain mrt4, hits give low values 1.01 | S. cerevisiae deletion strains, locus YKL068W, hits give low values 1.01 | S. cerevisiae deletion strains, locus YKL085W, strain MDH1 (second series), hits give low values 1 | S. cerevisiae deletion strains, locus YKL085W, strain MDH1, hits give low values 1 | S. cerevisiae deletion strains, locus YKL160W, strain elf1, hits give low values 1.01 | S. cerevisiae deletion strains, locus YKL190W, strain CNB1, hits give low values 1.02 | S. cerevisiae deletion strains, locus YKR001C, strain vps1, hits give low values 0.999 | S. cerevisiae deletion strains, locus YKR026C, strain gcn3, hits give low values 1.02 | S. cerevisiae deletion strains, locus YKR091W, strain srl3, hits give low values 1 | S. cerevisiae deletion strains, locus YLL001W, strain dnm1, hits give low values 1.02 | S. cerevisiae deletion strains, locus YLL026W, hits give low values 1.01 | S. cerevisiae deletion strains, locus YLL041C, strain sdh2, hits give low values 1 | S. cerevisiae deletion strains, locus YLR027C, strain aat2, hits give low values 0.992 | S. cerevisiae deletion strains, locus YLR039C, strain RIC1, hits give low values 0.958 | S. cerevisiae deletion strains, locus YLR058C, strain SHM2, hits give low values 1.02 | S. cerevisiae deletion strains, locus YLR102C, strain apc9, hits give low values 0.997 | S. cerevisiae deletion strains, locus YLR113W, strain HOG1, hits give low values 1.04 | S. cerevisiae deletion strains, locus YLR221C, strain rsa3, hits give low values 1.01 | S. cerevisiae deletion strains, locus YLR258W, strain gsy2, hits give low values 1 | S. cerevisiae deletion strains, locus YLR262C, strain YPT6 (second series), hits give low values 0.994 | S. cerevisiae deletion strains, locus YLR262C, strain YPT6, hits give low values 1 | S. cerevisiae deletion strains, locus YLR268W, strain sec22, hits give low values 1 | S. cerevisiae deletion strains, locus YLR320W, strain mms22, hits give low values 1.01 | S. cerevisiae deletion strains, locus YLR330W, strain CHS5, hits give low values 1.01 | S. cerevisiae deletion strains, locus YLR342W, strain FKS1 (second series), hits give low values 1.01 | S. cerevisiae deletion strains, locus YLR342W, strain FKS1, hits give low values 0.99 | S. cerevisiae deletion strains, locus YLR357W, strain rsc2, hits give low values 1 | S. cerevisiae deletion strains, locus YLR370C, strain arc18, hits give low values 1 | S. cerevisiae deletion strains, locus YLR371W, strain rom2, hits give low values 0.995 | S. cerevisiae deletion strains, locus YLR384C, strain iki3, hits give low values 1 | S. cerevisiae deletion strains, locus YLR418C, strain cdc73, hits give low values 0.977 | S. cerevisiae deletion strains, locus YML016C, strain PPZ1, hits give low values 1.01 | S. cerevisiae deletion strains, locus YML032C, strain rad52, hits give low values 1.01 | S. cerevisiae deletion strains, locus YML120C, strain ndi1, hits give low values 1.02 | S. cerevisiae deletion strains, locus YML124C, strain tub3, hits give low values 1.01 | S. cerevisiae deletion strains, locus YMR058W, strain fet3, hits give low values 1 | S. cerevisiae deletion strains, locus YMR078C, strain ctf18, hits give low values 1 | S. cerevisiae deletion strains, locus YMR125W, strain sto1, hits give low values 0.997 | S. cerevisiae deletion strains, locus YMR129W, hits give low values 0.997 | S. cerevisiae deletion strains, locus YMR205C, strain PFK2, hits give low values 1 | S. cerevisiae deletion strains, locus YMR223W, strain ubp8, hits give low values 1 | S. cerevisiae deletion strains, locus YMR231W, strain pep5, hits give low values 1 | S. cerevisiae deletion strains, locus YMR263W, strain SAP30, hits give low values 1.02 | S. cerevisiae deletion strains, locus YMR307W, strain GAS1, hits give low values 1.01 | S. cerevisiae deletion strains, locus YNL067W, strain RPL9B, hits give low values 1.02 | S. cerevisiae deletion strains, locus YNL071W, strain lat1, hits give low values 0.993 | S. cerevisiae deletion strains, locus YNL128W, strain TEP1, hits give low values 1.02 | S. cerevisiae deletion strains, locus YNL153C, strain GIM3, hits give low values 1.01 | S. cerevisiae deletion strains, locus YNL183C, strain NPR1, hits give low values 0.97 | S. cerevisiae deletion strains, locus YNL209W, strain ssb2, hits give low values 1 | S. cerevisiae deletion strains, locus YNL233W, strain BNI4, hits give low values 1.02 | S. cerevisiae deletion strains, locus YNL248C, strain rpa49, hits give low values 1.02 | S. cerevisiae deletion strains, locus YNL250W, strain rad50, hits give low values 1 | S. cerevisiae deletion strains, locus YNL271C, strain bni1, hits give low values 0.986 | S. cerevisiae deletion strains, locus YNL298W, strain CLA4, hits give low values 0.994 | S. cerevisiae deletion strains, locus YNL307C, strain MCK1, hits give low values 1.01 | S. cerevisiae deletion strains, locus YNL322C, strain KRE1 (second series), hits give low values 1.02 | S. cerevisiae deletion strains, locus YNL322C, strain KRE1, hits give low values 1.01 | S. cerevisiae deletion strains, locus YNR049C, strain mso1, hits give low values 1 | S. cerevisiae deletion strains, locus YNR052C, strain pop2, hits give low values 0.999 | S. cerevisiae deletion strains, locus YOL006C, strain TOP1, hits give low values 1.04 | S. cerevisiae deletion strains, locus YOL012C, strain htz1 1.11 | S. cerevisiae deletion strains, locus YOL147C, strain pex11, hits give low values 1 | S. cerevisiae deletion strains, locus YOR001W, strain rrp6, hits give low values 1 | S. cerevisiae deletion strains, locus YOR061W, strain CKA2, hits give low values 1.01 | S. cerevisiae deletion strains, locus YOR069W, strain VPS5, hits give low values 1.01 | S. cerevisiae deletion strains, locus YOR070C, strain gyp1, hits give low values 0.997 | S. cerevisiae deletion strains, locus YOR080W, strain dia2, hits give low values 1.01 | S. cerevisiae deletion strains, locus YOR083W, strain WHI5, hits give low values 1 | S. cerevisiae deletion strains, locus YOR106W, strain vam3, hits give low values 1.03 | S. cerevisiae deletion strains, locus YOR136W, strain idh2, hits give low values 0.998 | S. cerevisiae deletion strains, locus YOR144C, strain elg1, hits give low values 1 | S. cerevisiae deletion strains, locus YOR184W, strain ser1, hits give low values 1 | S. cerevisiae deletion strains, locus YOR231W, strain MKK1, hits give low values 1.01 | S. cerevisiae deletion strains, locus YOR265W, strain rbl2, hits give low values 0.988 | S. cerevisiae deletion strains, locus YOR270C, strain vph1, hits give low values 1.05 | S. cerevisiae deletion strains, locus YOR290C, strain snf2, hits give low values 1.01 | S. cerevisiae deletion strains, locus YOR316C, strain cot1, hits give low values 0.997 | S. cerevisiae deletion strains, locus YPL051W, strain arl3, hits give low values 1 | S. cerevisiae deletion strains, locus YPL055C, strain LGE1, hits give low values 1.05 | S. cerevisiae deletion strains, locus YPL078C, strain atp4, hits give low values 1.01 | S. cerevisiae deletion strains, locus YPL106C, strain sse1, hits give low values 1.03 | S. cerevisiae deletion strains, locus YPL240C, strain hsp82, hits give low values 1 | S. cerevisiae deletion strains, locus YPL241C, strain CIN2, hits give low values 1.01 | S. cerevisiae deletion strains, locus YPL256C, strain CLN2, hits give low values 1.02 | S. cerevisiae deletion strains, locus YPR119W, strain clb2, hits give low values 0.996 | S. cerevisiae deletion strains, locus YPR141C, strain kar3, hits give low values 1 | S. cerevisiae deletion strains, locus YPR163C, strain tif3, hits give low values 1 | S. cerevisiae deletion strains, locus YPR167C, strain met16, hits give low values 0.997 | S. cerevisiae deletion strains, strain wtn01, hits give low values 1 | S. cerevisiae strains, strain wild type, hits give low values 1.01
